Experimental data taken from the supplement of paper PMC8773631.
Where a name gives a salt, the structure may show the parent alone. ± gives the uncertainty stated by the source.

System: NCC-MFS5-C1
Assay: cell viability relative to DMSO control; higher = less growth inhibition
Details: 10 µM; treatment time: 3 days
Method: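 NCC-MFS5-C1 myxofibrosarcoma cells (1x10^4 per well, 384-well) were treated on day 2 with 10 µM of each drug. On day 5, viability was read by CCK-8 absorbance at 450 nm and normalised to the DMSO control (%), n = 2.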

Row | Structure (SMILES) | cell viability
1 | Nc1nc2[nH]cnc2c(=S)[nH]1 [Thioguanine] | 90.3 ± 0.61%
2 | Cn1nnc2c(C(N)=O)ncn2c1=O [Temozolomide] | 99.4 ± 23%
3 | CC[C@@]1(O)C(=O)OCc2c1cc1n(c2=O)Cc2cc3c(CN(C)C)c(O)ccc3nc2-1 [Topotecan HCl] | 33.3 ± 5.3%
4 | CNC(=O)c1ccc(N2C(=S)N(c3ccc(C#N)c(C(F)(F)F)c3)C(=O)C2(C)C)cc1F [Enzalutamide (MDV3100)] | 80.3 ± 7.7%
5 | CCN1CCN(c2ccc(Nc3cc(N(C)C(=O)Nc4c(Cl)c(OC)cc(OC)c4Cl)ncn3)cc2)CC1 | 59.8 ± 5.6%
6 | CC(=O)OCC(CCn1cnc2cnc(N)nc21)COC(C)=O [Famciclovir] | 80.4 ± 5.5%
7 | CC1=C(/C=C/C(C)=C/C=C/C(C)=C/C(=O)O)C(C)(C)CCC1 [Tretinoin] | 78.5 ± 4.5%
8 | CCCCNc1ncc(-c2ccc(CN3CCOCC3)cn2)c(NC2CCC(O)CC2)n1 (stereo unspecified) | 36.41 ± 0.22%
9 | CN(C)/N=N/c1[nH]cnc1C(N)=O [Dacarbazine] | 82 ± 1.7%
10 | CNC[C@H](O)c1ccc(O)c(O)c1 [Epinephrine Bitartrate] | 106 ± 5.9%
11 | CN1c2cc(O)c(N=NC(N)=O)cc2CC1S(=O)(=O)O (stereo unspecified) [Carbazochrome sodium sulfonate (AC-17)] | 78.6 ± 7.6%
12 | COc1cc2c(cc1O)CC[C@@H]1[C@@H]2CC[C@]2(C)[C@@H](O)CC[C@@H]12 [2-Methoxyestradiol (2-MeOE2)] | 57.5 ± 7.6%
13 | C[C@]1(O)C[C@@H](c2nc(-c3ccc4ccc(-c5ccccc5)nc4c3)c3c(N)nccn32)C1 [Linsitinib (OSI-906)] | 57 ± 0.57%
14 | C#Cc1cccc(Nc2ncnc3cc(OCCOC)c(OCCOC)cc23)c1 [Erlotinib HCl (OSI-744)] | 81.6 ± 1%
15 | COc1cc2nccc(Oc3ccc(NC(=O)C4(C(=O)Nc5ccc(F)cc5)CC4)cc3)c2cc1OC | 93.8 ± 6.7%
16 | Nc1cc(C(Cl)=C(Cl)Cl)c(S(N)(=O)=O)cc1S(N)(=O)=O [Clorsulon] | 89.3 ± 2.4%
17 | CCN(CC)CCNC(=O)c1c(C)[nH]c(/C=C2\C(=O)Nc3ccc(F)cc32)c1C [Sunitinib] | 67.9 ± 9.6%
18 | Cc1ccc(NC(=O)c2ccc(CN3CCN(C)CC3)cc2)cc1Nc1nccc(-c2cccnc2)n1 [Imatinib (STI571)] | 72.9 ± 3.3%

Row | Structure (SMILES) | cell viability
19 | Cc1cccc(N(C)C(=S)Oc2ccc3ccccc3c2)c1 [Tolnaftate] | 103 ± 6.7%
20 | COc1cc(N2CCC(N3CCN(C)CC3)CC2)ccc1Nc1ncc(Cl)c(Nc2ccccc2S(=O)(=O)C(C)C)n1 | 52.7 ± 1.8%
21 | COc1cccc2c1C(=O)c1c(O)c3c(c(O)c1C2=O)C[C@@](O)(C(=O)CO)C[C@@H]3O[C@H]1C[C@H](N)[C@H](O)[C@H](C)O1 [Doxorubicin (Adriamycin)] | 37.47 ± 0.32%
22 | O=C(CCBr)N1CCN(C(=O)CCBr)CC1 [Pipobroman-D8] | 108 ± 6.2%
23 | C=CC(=O)N1CCC[C@@H](n2nc(-c3ccc(Oc4ccccc4)cc3)c3c(N)ncnc32)C1 | 79.2 ± 0.35%
24 | Cc1ccc(S(=O)(=O)Nc2nc3ccccc3nc2Nc2ccc3nsnc3c2)cc1 [XL147 analog] | 84.5 ± 6%
25 | C=CC(=O)Nc1cc2c(Nc3ccc(F)c(Cl)c3)ncnc2cc1OCCCN1CCOCC1 [Canertinib(CI-1033)] | 84.2 ± 5%
26 | CNC(=O)c1ccccc1Sc1ccc2c(/C=C/c3ccccn3)n[nH]c2c1 [Axitinib] | 79.1 ± 4.4%
27 | CN(N=O)C(=O)NC1C(O)OC(CO)C(O)C1O (stereo unspecified) [Streptozotocin (STZ)] | 113 ± 27%
28 | CC#CCn1c(N2CCC[C@@H](N)C2)nc2c1c(=O)n(Cc1nc(C)c3ccccc3n1)c(=O)n2C [Linagliptin] | 92.8 ± 5.3%
29 | COc1cc2ncnc(Nc3ccc(F)c(Cl)c3)c2cc1NC(=O)/C=C/CN1CCCCC1 | 82.9 ± 3.8%
30 | CCC[C@@H]1C[C@@H](C(=O)N[C@@H]([C@H]2O[C@H](SC)[C@H](O)[C@@H](O)[C@H]2O)[C@@H](C)O)N(C)C1 [Lincomycin HCl] | 80.5 ± 9.3%
31 | CCc1ccc(CCOc2ccc(CC3SC(=O)NC3=O)cc2)nc1 (stereo unspecified) [Pioglitazone] | 95.3 ± 2.9%
32 | Nc1ccn([C@@H]2O[C@H](CO)[C@@H](O)C2(F)F)c(=O)n1 [Gemcitabine HCl] | 79.5 ± 5%
33 | C[C@@H]1CCN(C(=O)CC#N)C[C@@H]1N(C)c1ncnc2[nH]ccc12 | 79.5 ± 2.5%
34 | CC(=O)Oc1ccccc1C(=O)O [Aspirin] | 81.4 ± 1.1%
35 | COc1c2ccoc2cc2oc(=O)ccc12 [Bergapten] | 105 ± 18%
36 | CO[C@H]1C[C@@H]2CC[C@@H](C)[C@@](O)(O2)C(=O)C(=O)N2CCCC[C@H]2C(=O)O[C@H]([C@H](C)C[C@@H]2CC[C@@H](OC(=O)C(C)(CO)CO)[C@H](OC)C2)CC(=O)[C@H](C)/C=C(\C)[C@@H](O)[C@@H](OC)C(=O)[C@H](C)C[C@H](C)/C=C/C=C/C=C/1C | 52.2 ± 7.9%
